Results on 14 molecules are retold here after PubChem BioAssay.

A short description of test [1]: compounds binding Alexa647 anti-His antibody – biochemical, small-molecule microarray, 635 nm fluorescence, artefact control for SMM control protein annotation, primary screen (AID 1128).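 Note: score merges feature fluorescence with signal-to-noise for each printed compound spot.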 Particulars: higher = more signal.
Test [2] relates to Human papillomavirus type 1a E7 protein (residues 1-88). The test is described as follows: HPV1a E7 small-molecule binders, primary screen, biochemical, small-molecule microarray, residues 1-88, 635 nm (AID 1129). Particulars: small-molecule microarray binding, fluorescence 635 nm; higher = more signal.
Test [3] deals with Focal adhesion kinase 1 (Homo sapiens) (UniProt Q05397). The test is described as follows: PTK2 protein binding on printed compound slides – biochemical, small-molecule microarray, 635/667 nm fluorescence, BSA, DTT, primary screen (AID 1130).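 Note: composite of spot emission at 667 nm and signal to noise over triplicate slides.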 Particulars: 635 nm fluorescence, higher = more signal.
Chain of Focal adhesion kinase 1 (Homo sapiens) (Q05397 whole entry, looked up): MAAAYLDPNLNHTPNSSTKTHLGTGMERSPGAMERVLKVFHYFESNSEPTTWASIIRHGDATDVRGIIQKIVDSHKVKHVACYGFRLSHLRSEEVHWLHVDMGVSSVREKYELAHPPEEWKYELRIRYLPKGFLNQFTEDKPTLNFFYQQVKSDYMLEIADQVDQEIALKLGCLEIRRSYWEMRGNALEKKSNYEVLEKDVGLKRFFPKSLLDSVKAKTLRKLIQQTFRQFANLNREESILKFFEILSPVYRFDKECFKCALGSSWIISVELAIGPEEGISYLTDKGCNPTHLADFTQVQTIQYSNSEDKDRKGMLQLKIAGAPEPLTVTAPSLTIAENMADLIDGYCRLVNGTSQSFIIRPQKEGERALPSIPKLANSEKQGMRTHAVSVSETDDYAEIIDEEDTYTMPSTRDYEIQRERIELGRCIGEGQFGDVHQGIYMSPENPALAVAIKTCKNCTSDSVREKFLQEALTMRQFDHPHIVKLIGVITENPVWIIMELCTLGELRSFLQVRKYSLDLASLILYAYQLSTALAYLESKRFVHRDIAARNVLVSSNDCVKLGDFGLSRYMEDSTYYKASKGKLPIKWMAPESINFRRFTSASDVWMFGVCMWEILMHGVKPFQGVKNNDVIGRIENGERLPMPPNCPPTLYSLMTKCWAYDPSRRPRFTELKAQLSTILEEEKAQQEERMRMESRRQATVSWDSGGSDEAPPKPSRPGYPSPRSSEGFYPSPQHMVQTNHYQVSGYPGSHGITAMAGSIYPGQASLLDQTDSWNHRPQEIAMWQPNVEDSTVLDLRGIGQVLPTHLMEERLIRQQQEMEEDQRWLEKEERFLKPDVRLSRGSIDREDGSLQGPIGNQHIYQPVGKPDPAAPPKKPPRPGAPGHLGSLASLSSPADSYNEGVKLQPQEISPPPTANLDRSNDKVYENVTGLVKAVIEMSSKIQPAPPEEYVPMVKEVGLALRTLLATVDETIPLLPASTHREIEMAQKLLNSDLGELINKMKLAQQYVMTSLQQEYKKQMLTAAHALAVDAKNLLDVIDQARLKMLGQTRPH
Test [4] relates to Fibrinogen (Alexa647-labelled). Kind of test: Alexa647-fibrinogen binding to printed small molecules – biochemical, small-molecule microarray, 635/667 nm fluorescence, artefact control for SMM control-protein annotation, profiling panel (AID 1131).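 Note: z-score merges 667 nm fluorescence with per-spot signal-to-noise over triplicate slides.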 Particulars: fibrinogen-A647 binding fluorescence, higher = more signal.
The target of test [5] is Follistatin (Homo sapiens) (UniProt P19883). Kind of test: FST protein binding to printed compounds – biochemical, small-molecule microarray, 635/667 nm fluorescence, primary screen (AID 1132). Particulars: 635 nm fluorescence, higher = more signal.
Chain of Follistatin (Homo sapiens) (P19883 whole entry, looked up): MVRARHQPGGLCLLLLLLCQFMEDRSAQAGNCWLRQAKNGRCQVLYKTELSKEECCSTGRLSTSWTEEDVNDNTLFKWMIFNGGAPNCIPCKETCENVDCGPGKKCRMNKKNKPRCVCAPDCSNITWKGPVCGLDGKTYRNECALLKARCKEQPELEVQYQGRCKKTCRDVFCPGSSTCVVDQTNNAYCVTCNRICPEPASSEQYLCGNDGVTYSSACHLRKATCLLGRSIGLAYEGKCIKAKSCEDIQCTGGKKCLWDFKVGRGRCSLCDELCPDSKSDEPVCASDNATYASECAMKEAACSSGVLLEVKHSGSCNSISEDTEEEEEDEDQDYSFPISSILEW
Test [6] has as its target Fibroblast growth factor 2 (Homo sapiens) (UniProt P09038). Kind of test: basic fibroblast growth factor binding to printed compounds – biochemical, small-molecule microarray, 635/667 nm fluorescence, primary screen (AID 1133). The settings on record: FGF2, fluorescence 635/667, higher = more signal.
The nature of test [7]: JC-1 mitochondrial potential readout, lung cancer cells – cell-based, A549, JC-1 fluorescence, basal, 24 h, 100 nL, profiling panel (AID 1138).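 Note: A549 lung adenocarcinoma cells under basal conditions with no added stimulus; test concentration not given here.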 Particulars: higher = more signal.
The next test relates to Lefty1. Kind of test: Lefty1 protein binding to printed compounds – biochemical, small-molecule microarray, 635/667 nm fluorescence, primary screen (AID 1139). The settings on record: fluorescence 635/667, higher = more signal.
The test system of test [8] is wheat germ agglutinin (Triticum aestivum), Alexa647-labelled. Kind of test: Alexa647-WGA lectin binding to printed small molecules – biochemical, small-molecule microarray, 635/667 nm fluorescence, artefact control for SMM control-protein annotation, profiling panel (AID 1140).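 Note: score merges 667 nm feature emission with signal to noise over triplicate slides.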 Particulars: WGA-A647 binding, 635 nm fluorescence, higher = more signal.
The target in test [9] is Luciferin 4-monooxygenase (Photinus pyralis) (UniProt P08659). The test is described as follows: inhibition of purified Photinus pyralis luciferase – biochemical, luminescence, purified enzyme, 2006 set, primary screen (AID 1141).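 Note: cell-free assay with purified firefly luciferase at 100 ng per well in PBS; test concentration not given here.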 Particulars: purified firefly luciferase, SteadyGlo luminescence, 30 min; higher = more signal, called active from +8 up or from −8 down.
Chain of Luciferin 4-monooxygenase (Photinus pyralis) (P08659 whole entry, looked up): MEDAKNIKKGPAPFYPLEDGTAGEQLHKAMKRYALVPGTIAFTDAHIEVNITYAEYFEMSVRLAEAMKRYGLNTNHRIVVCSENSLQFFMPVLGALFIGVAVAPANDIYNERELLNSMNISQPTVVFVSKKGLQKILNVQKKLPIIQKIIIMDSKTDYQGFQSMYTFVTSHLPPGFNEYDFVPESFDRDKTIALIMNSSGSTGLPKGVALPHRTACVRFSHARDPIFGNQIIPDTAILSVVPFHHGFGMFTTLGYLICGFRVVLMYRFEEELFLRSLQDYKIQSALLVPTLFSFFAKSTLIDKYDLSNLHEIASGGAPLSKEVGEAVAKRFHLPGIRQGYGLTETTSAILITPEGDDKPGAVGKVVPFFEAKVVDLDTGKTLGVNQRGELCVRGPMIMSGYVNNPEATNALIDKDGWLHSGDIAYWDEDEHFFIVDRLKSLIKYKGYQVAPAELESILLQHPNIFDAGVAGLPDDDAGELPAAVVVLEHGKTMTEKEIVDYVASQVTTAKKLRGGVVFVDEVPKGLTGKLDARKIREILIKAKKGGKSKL

The source made the active and inactive calls.

Chain of Fibroblast growth factor 2 (Homo sapiens) (P09038 whole entry, looked up): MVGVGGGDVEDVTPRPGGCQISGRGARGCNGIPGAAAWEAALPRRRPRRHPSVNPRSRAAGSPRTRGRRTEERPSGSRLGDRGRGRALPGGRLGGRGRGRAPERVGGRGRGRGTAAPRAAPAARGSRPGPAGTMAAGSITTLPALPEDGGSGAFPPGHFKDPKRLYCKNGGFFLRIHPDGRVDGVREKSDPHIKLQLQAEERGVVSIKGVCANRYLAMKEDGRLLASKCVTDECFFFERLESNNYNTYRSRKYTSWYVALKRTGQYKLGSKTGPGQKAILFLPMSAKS

Regarding `COC(=O)C1(CC(C)C)C=C2C(=C(C(C)C)C(=O)C2C)CN1` (stereo not given), the composite z-score was 0.928 in [1]; -1.05 in test [2]; 0.208 in test [3]; -0.653 in [4]; -1.04 in test [5]; -0.688 in test [6]. The figures for the composite z-score (with Lefty1; in [8]) were -0.746 and 0.323, respectively. Besides, the z-score in [7] was 0.44; in test [9], 1.66 (inactive).
`C=CCC(OC(C)=O)[C@@H]1[C@@H](N(Cc2cc3ccccc3o2)C(=O)c2cccc3ccccc23)c2cc(OCCCO)ccc2N1C(=O)c1ccc2ccccc2c1` (stereo not given in full): the composite z-score in test [1] is -0.0596; in [2], -0.566; in test [3], 0.11; in test [4] it was -0.262; in test [5] it was 0.65; in test [6], 0.133. In addition, the composite z-score in the test with Lefty1 is 0.203; in test [8], -0.0449. The results for the z-score in test [7] and in test [9] were -0.0697 and 0.131 (inactive), respectively.
On to `COC(=O)[C@@]1(Cc2ccc(OC)cc2)[C@H]2c3cc(C(=O)N4CCCC4)n(CCc4ccc(OC)c(Br)c4)c3C[C@H]2CN1C(=O)c1ccccc1`, for which the composite z-score in test [1] was 1.66; in test [2], 1.16; in test [3], 0.946; in test [4], 0.406; in [5], -0.533; in test [6], -0.381. Also, the composite z-score in the test on Lefty1 was -1.13; in test [8], 0.345. Besides, the results for the z-score in [7] and in test [9] were 0.914 and 0.626 (inactive), respectively.
As for `C[N+](C)(C)CCCC[C@@H]1NC(=O)[C@H]2C[C@@H](C(=O)NCCCCCNC(=O)CS)[C@@H](c3ccc(O)cc3)N2C1=O`, the composite z-score was found to be 2.82 in test [1]; 0.785 in test [2]; 0.336 in test [3]; 0.9 in test [4]; 1.07 in test [5]; 0.826 in test [6]. The values for the composite z-score (with Lefty1; in test [8]) were 0.349 and 0.215, respectively. Besides, the z-score in [7] is 0.455; in test [9], -1.2 (inactive).
Consider `COCCOC(=O)N1C(=O)[C@@]2(c3cc(C#CC4(O)CCCCCC4)ccc31)[C@H](c1ccccc1OCCO)N1[C@H](c3ccccc3)[C@H](c3ccccc3)OC(=O)[C@H]1[C@@H]2C(=O)N1CCCCCCC1`, for which the composite z-score in test [1] was found to be 0.663; in test [2], 1.23; in test [3] it was 0.504; in [4], 0.733; in test [5], 1.45; in test [6], 1.09. Further, the composite z-score worked out at 1.37 with Lefty1 and 1.29 in [8]. The results for the z-score in test [7] and in [9] were -0.768 and 0.144 (inactive), respectively.
Regarding `CC(C)[Si](C#CCCCC#N)(O[C@H](c1ccccc1)c1cn([C@H](C)c2ccccc2)nn1)C(C)C`, the composite z-score is 0.67 in test [1]; 0.893 in test [2]; -0.0546 in test [3]; 0.464 in test [4]; 0.661 in test [5]; 0.286 in test [6]. The values for the composite z-score (in the test with Lefty1; in [8]) were 0.739 and 0.0425, respectively. In addition, the z-score in test [7] is 2.34; in test [9] it was -0.863 (inactive).
For `CN1C(=O)C2C(C1=O)C1C=C(c3ccc(CO)cc3)C2C(c2cccs2)N1C` (stereo not given), the composite z-score is 0.495 in test [1]; 0.157 in test [2]; 0.0955 in [3]; 0.783 in test [4]; -0.0613 in test [5]; -0.25 in test [6]. Further, the composite z-score was -0.295 in the test on Lefty1 and 0.742 in [8]. The z-score in [7] is -0.0324; in [9], -0.836 (inactive).
As for `CC(C)N1CC=CC23O[C@@H]4C=CCCOC(=O)C4[C@H]2C(=O)N(CCCCCO)[C@@H]3C1=O` (stereo not given in full), the composite z-score in test [1] was 3; in test [2] it was -0.349; in [3], -0.133; in [4], 0.834; in test [5], -1.21; in test [6] it was -0.886. Besides, the composite z-score with Lefty1 was -0.376; in [8], 0.717. In addition, the z-score in test [7] was 1.34; in [9], 0.0137 (inactive).
As for `C=CCOC(=O)[C@H]1[C@@H]2C(=O)O[C@@H](c3ccccc3)[C@@H](c3ccccc3)N2[C@@H](c2ccc(OCCOC(=O)[C@@H]3C[C@@H]4C(=O)N[C@@H](Cc5ccccc5)C(=O)N4[C@@H]3c3ccc(O)cc3)cc2)[C@]12C(=O)Nc1ccccc12`, the composite z-score amounted to 1.78 in test [1]; 1.19 in test [2]; 1.53 in test [3]; 0.911 in [4]; 1.32 in [5]; 1.33 in test [6]. Besides, the composite z-score was found to be 0.948 in the test on Lefty1 and 1.2 in test [8]. Moreover, the figures for the z-score in [7] and in [9] were -1.15 and -0.497 (inactive), respectively.
On to `COC(=O)[C@@]1(Cc2ccc(F)cc2)[C@H]2c3cc(C(=O)N(C)C)n(CCO)c3C[C@H]2CN1C(=O)c1ccccc1`, for which the composite z-score was 2.78 in test [1]; 0.889 in test [2]; 0.991 in test [3]; 0.797 in [4]; -0.409 in [5]; -0.566 in test [6]. The composite z-score with Lefty1 was -0.483; in test [8], 0.718. Moreover, the z-score in test [7] was -0.0423; in test [9], -0.683 (inactive).
Take `CC(c1ccccc1)C(O)C1C=CC2C(=O)N(c3ccccc3)C(=O)C2N1Nc1ccc(C#N)cc1` (stereo not given): the composite z-score in [1] is 2.19; in test [2], 1.22; in test [3], 0.648; in test [4], 0.993; in test [5], 1.12; in test [6] it was 0.329. Further, the composite z-score turned out to be 1.12 in the test on Lefty1 and 0.772 in test [8]. Besides, the values for the z-score in test [7] and in test [9] were 1.03 and -0.424 (inactive), respectively.
In the case of `CC(=O)NCCCC[C@@H]1NC(=O)[C@H]2C[C@@H](C(=O)NCCCCCC[N+](C)(C)C)[C@@H](c3ccc(O)cc3)N2C1=O`, the composite z-score in test [1] was 1.54; in test [2] it was 1.08; in test [3], 0.26; in test [4], -0.0238; in [5] it was 1.26; in [6], 0.862. The composite z-score in the test with Lefty1 turned out to be 1.41; in [8], 0.16. For the same molecule, the z-score in [7] is -0.431; in test [9] it was 0.512 (inactive).
On to `C=C(CCCC)C(=O)CC[C@H](OC(C)=O)c1ccccc1OCCO`, for which the composite z-score was 0.0808 in [1]; -0.167 in test [2]; -0.176 in [3]; -0.107 in [4]; 1.16 in test [5]; 0.105 in [6]. Besides, the composite z-score in the test with Lefty1 turned out to be 1.36; in test [8], 0.737. For the same molecule, the z-score was -0.012 in test [7] and -0.722 (inactive) in test [9].
In the case of `COCCOC(=O)N1C(=O)[C@@]2(c3cc(C#CCC(C(=O)OC)C(=O)OC)ccc31)[C@H](C(=O)N1CCCCCCC1)[C@H]1C(=O)O[C@H](c3ccccc3)[C@H](c3ccccc3)N1[C@@H]2c1ccccc1OCCO`, the composite z-score amounted to 2.09 in test [1]; 1.18 in [2]; 0.945 in test [3]; 0.775 in test [4]; 1.45 in test [5]; 1.43 in test [6]. For the same molecule, the composite z-score in the test on Lefty1 amounted to 0.884; in [8], 1.46. Further, the values for the z-score in test [7] and in test [9] were -1.49 and -0.694 (inactive), respectively.
